Results on ten molecules are retold here after PubChem BioAssay (NCATS).

Assay [1] has as its target ATP-dependent 6-phosphofructokinase (Trypanosoma brucei brucei) (UniProt O15648). Nature of the assay: qHTS Assay to Find Inhibitors of T. brucei phosphofructokinase: hit validation (AID 492961).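 Further: luminescence reports ADP formed as PFK phosphorylates fructose-6-phosphate with ATP; on the % scale 0 is the no-effect control and ±100 the full control effect.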 Conditions: T. brucei PFK, ADP-Glo luminescence; series mostly up to 51.4 µM. The method, boiled down: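 Inhibition of parasite PFK is measured as reduced ADP formation, quantified via luciferase after ATP depletion. Assay used 0.1 mM ATP, 0.5 mM F6P, 1.25 nM enzyme, 45 min incubation.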

Assay [2] has as its target Glucocorticoid receptor (Homo sapiens) (UniProt P04150). Nature of the assay: qHTS assay for small molecule antagonists of glucocorticoid receptor signaling (AID 588533; active means well fitted inhibition curve with a large enough effect in the signal ratio, with a control signal flat, not every such curve was filed as active; the % refers to the signal ratio;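 further: cells stimulated with 2 nM dexamethasone as agonist; on the % scale 0 is the no-effect control and ±100 the full control effect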). Particulars: HeLa MMTV-bla, GRE beta-lactamase ratio, antagonist mode, 18 h; series mostly up to 76.8 µM. The method, boiled down: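 Antagonist-mode qHTS: compound titrations added to GRE-bla HeLa cells, then dexamethasone 2 nM final; 18 h, 37 C. CCF4 FRET fluorescence normalized to dexamethasone and DMSO; IC50 from Hill fit.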
(In general: Quantitative high-throughput screening tests each substance at several concentrations.)

Assay [3] in a line: qHTS assay for small molecule agonists of the antioxidant response element (ARE) signaling pathway (AID 651741; active means well fitted activation curve with a large enough effect in the signal ratio; the % refers to the signal ratio; further: potency means the concentration at half of the fitted maximal effect). Particulars: HepG2 ARE-bla reporter, beta-lactamase FRET ratio, 16 h; series mostly up to 96 µM. The method, boiled down: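 HepG2 ARE-bla cells plated at 2,000 cells/well and incubated 5 h at 37 C/5% CO2 received 23 nL compound in DMSO. After 16 h at 37 C, LiveBLAzer B/G FRET substrate was applied for 2 h at room temperature and fluorescence read.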

The target in assay [4] is Estrogen receptor (Homo sapiens) (UniProt P03372). As to the kind of experiment: qHTS assay for small molecule antagonists of estrogen receptor alpha signaling (AID 588513; active means well fitted curve in the direction sought with a large enough effect in the signal ratio, with a control signal flat, not every such curve was filed as active; the % refers to the signal ratio; further: potency means the concentration at half of the fitted maximal effect). Particulars: ER-alpha-UAS-bla HEK293, beta-lactamase ratio, antagonist mode; series mostly up to 76.9 µM. The method, boiled down: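 Fluorescence from CCF4 substrate after 2 h at room temperature gave reporter activity; cells had been exposed to compound and 0.5nM 17-beta-estradiol for 18 h at 37 C. Hill-equation fitting yielded IC50 and maximal response.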

A short description of assay [5]: qHTS assay for small molecule agonists of retinoid X receptor alpha signaling (AID 588544; calls by dose curve; further: potency means the concentration at half of the fitted maximal effect). Particulars: HEK293T RXRa-UAS-bla, beta-lactamase reporter, 18 h; 530 nm emission.
The target in assay [6] is Retinoic acid receptor RXR-alpha (Homo sapiens) (UniProt P19793). The description is as above. Particulars: HEK293T RXRa-UAS-bla, beta-lactamase reporter, 18 h; series mostly up to 76.7 µM.
The target in assay [7] is Androgen receptor (Homo sapiens) (UniProt P10275). As to the kind of experiment: qHTS assay for small molecule antagonists of androgen receptor signaling (AID 588516; active means well fitted curve in the direction sought with a large enough effect in the signal ratio, with a control signal flat, not every such curve was filed as active; the % refers to the signal ratio; further: potency means the concentration at half of the fitted maximal effect). Particulars: AR-UAS-bla HEK293, beta-lactamase ratio, antagonist mode, 16 h; series mostly up to 76.8 µM. Summed up:
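Cells were plated and incubated 5 h, compounds added in titration, then R1881 (10 nM final) as agonist. After 16 h at 37 C, CCF4 substrate was loaded for 2 h at room temperature and fluorescence measured.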

A short description of assay [8]: MultiTox-Fluor Cytotoxicity Assay - LYMP1-001 - Live Cells (AID 947).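 Further: 0% = DMSO only and full inhibition = tetraoctylammonium bromide control.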 Particulars: LYMP1-001 lymphoblastoid cells, live-cell protease fluorescence viability; series mostly up to 92.2 µM.
A short description of assay [9]: Cell Viability - LYMP2-005 (AID 967).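 Further: cells exposed to compound for 24 h at 37 °C; plate controls were DMSO only for no effect and 92 µM tetraoctylammonium bromide control for full effect.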 Conditions: LYMP2-005 lymphoblastoid cell viability; series mostly up to 92.2 µM. The method, boiled down:
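Acute cytotoxicity is scored as a concentration-dependent drop in intracellular ATP in human lymphoblastoid LYMP2-005 cells after 24 h compound treatment. ATP is quantified by luciferase luminescence, and AC50 is derived by Hill-equation modelling.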

Assay [10] is described as follows: qHTS assay for small molecule activators of the p53 signaling pathway (AID 651743; active means well fitted activation curve with a large enough effect in the signal ratio, not every such curve was filed as active; the % refers to the signal ratio; further: % of control where 0% means no effect). Particulars: HCT-116 p53RE-bla, beta-lactamase FRET ratio, 16 h; activation: stronger effect = higher value. The method, boiled down: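 HCT-116 p53RE-bla, 4,000 cells/well; 5 h settle; cpd/DMSO 16 h, 37 C; LiveBLAzer B/G 2 h RT; fluorescence intensity.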
Assay [11] concerns the target Cytochrome P450 2C9 (Homo sapiens) (UniProt P11712). Nature of the assay: qHTS Assay for Inhibitors and Substrates of Cytochrome P450 2C9 (AID 883). Further: on the % scale 0 is the no-effect control and ±100 the full control effect; nearly all actives have a fitted effect of over 60% in size. Conditions: recombinant CYP2C9, luciferin-H luminescence, 60 min; series mostly up to 57.1 µM. The method, boiled down: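 Signal: luciferase luminescence reporting luciferin produced by CYP2C9. Conditions: 10nM enzyme, Luciferin-H 100uM at KM, 25mM KPO4, 37C, 60 min NADPH-driven reaction. Reference: 57uM sulphaphenazole as 100% inhibition.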

Assay [12] addresses Cytochrome P450 2C19 (Homo sapiens) (UniProt P33261). As to the kind of experiment: qHTS Assay for Inhibitors and Substrates of Cytochrome P450 2C19 (AID 899). Further: on the % scale 0 is the no-effect control and ±100 the full control effect; nearly all actives have a fitted effect of over 60% in size. Conditions: recombinant CYP2C19, luciferin-H EGE luminescence; series mostly up to 57.1 µM. The method, boiled down:
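Signal comes from luciferase acting on luciferin released by CYP2C19-mediated hydroxylation of Luciferin-H EGE, 10uM (KM). Assay mix: 5nM enzyme, 50mM KPO4; 60 min at 37C with NADPH regeneration. Data normalized against 57uM ketoconazole.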

The structures appear in SMILES notation. Inconclusive results are not listed. Calls of active or inactive are those of the source. Unless noted, the call rests on the fitted dose curve; in most records, active means well fitted curve in the direction sought with a large enough effect; inconclusive means small, poorly fitted or top-dose-only effect, or another doubt; inactive means no such curve, though single readings can be large; an effect the other way counts as inactive or inconclusive.

Sequence of ATP-dependent 6-phosphofructokinase (Trypanosoma brucei brucei) (O15648 whole entry, looked up): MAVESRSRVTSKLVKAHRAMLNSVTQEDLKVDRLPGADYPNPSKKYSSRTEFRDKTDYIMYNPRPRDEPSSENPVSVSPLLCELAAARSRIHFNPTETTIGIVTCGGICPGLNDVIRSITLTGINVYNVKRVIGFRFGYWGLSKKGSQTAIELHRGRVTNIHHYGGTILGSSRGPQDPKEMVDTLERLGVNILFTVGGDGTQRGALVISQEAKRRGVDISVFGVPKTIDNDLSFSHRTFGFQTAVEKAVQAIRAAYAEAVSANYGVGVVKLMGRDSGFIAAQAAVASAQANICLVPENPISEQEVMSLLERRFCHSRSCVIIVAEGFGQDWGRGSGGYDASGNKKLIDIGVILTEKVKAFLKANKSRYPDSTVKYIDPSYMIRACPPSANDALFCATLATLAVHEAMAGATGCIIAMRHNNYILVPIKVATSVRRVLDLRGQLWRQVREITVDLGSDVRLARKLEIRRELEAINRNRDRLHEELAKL
Sequence of Glucocorticoid receptor (Homo sapiens) (P04150 whole entry, looked up): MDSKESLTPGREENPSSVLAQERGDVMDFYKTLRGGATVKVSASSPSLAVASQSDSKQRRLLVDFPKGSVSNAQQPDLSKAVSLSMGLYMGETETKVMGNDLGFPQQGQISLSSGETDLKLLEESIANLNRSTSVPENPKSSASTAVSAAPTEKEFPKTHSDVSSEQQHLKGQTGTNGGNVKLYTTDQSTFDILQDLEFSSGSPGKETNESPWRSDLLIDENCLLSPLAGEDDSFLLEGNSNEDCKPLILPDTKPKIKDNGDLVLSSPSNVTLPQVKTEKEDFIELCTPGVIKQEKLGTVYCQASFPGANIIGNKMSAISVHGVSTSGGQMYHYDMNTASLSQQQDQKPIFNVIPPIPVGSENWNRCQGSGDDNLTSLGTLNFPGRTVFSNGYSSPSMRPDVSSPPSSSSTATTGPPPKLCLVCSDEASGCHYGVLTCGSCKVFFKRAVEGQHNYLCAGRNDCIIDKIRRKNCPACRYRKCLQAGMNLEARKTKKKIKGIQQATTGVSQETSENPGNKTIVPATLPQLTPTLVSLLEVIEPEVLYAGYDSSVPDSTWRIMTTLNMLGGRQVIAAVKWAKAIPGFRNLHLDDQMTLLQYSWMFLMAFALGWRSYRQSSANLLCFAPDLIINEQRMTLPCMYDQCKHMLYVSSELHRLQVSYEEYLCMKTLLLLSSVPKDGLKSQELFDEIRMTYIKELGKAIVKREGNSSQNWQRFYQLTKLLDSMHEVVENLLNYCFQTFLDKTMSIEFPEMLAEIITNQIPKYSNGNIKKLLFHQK
Sequence of Cytochrome P450 2C9 (Homo sapiens) (P11712 whole entry, looked up): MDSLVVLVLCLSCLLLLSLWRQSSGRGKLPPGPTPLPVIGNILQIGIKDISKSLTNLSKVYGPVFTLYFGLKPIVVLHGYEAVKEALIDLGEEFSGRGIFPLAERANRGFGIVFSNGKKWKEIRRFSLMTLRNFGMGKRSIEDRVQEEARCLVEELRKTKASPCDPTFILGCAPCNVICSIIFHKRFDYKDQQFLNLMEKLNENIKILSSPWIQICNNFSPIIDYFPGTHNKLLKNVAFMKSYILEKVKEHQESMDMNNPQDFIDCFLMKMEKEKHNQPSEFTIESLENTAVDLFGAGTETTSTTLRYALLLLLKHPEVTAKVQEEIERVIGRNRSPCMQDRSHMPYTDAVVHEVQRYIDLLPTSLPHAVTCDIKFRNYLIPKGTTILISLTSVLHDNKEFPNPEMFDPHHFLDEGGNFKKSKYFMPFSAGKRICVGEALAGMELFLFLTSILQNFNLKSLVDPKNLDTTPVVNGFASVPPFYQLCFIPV
Sequence of Cytochrome P450 2C19 (Homo sapiens) (P33261 whole entry, looked up): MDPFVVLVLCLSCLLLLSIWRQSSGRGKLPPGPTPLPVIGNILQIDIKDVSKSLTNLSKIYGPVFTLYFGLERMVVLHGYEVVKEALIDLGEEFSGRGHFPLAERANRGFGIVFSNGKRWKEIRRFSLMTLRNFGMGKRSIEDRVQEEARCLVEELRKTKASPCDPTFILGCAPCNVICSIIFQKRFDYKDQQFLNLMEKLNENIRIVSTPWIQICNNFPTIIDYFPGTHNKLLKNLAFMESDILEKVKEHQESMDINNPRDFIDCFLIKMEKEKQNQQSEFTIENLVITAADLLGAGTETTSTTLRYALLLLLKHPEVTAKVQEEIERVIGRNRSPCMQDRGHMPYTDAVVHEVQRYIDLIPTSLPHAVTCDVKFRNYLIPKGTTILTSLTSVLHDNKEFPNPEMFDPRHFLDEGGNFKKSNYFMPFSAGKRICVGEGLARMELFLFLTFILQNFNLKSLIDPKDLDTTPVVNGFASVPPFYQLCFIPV
Sequence of Estrogen receptor (Homo sapiens) (P03372 whole entry, looked up): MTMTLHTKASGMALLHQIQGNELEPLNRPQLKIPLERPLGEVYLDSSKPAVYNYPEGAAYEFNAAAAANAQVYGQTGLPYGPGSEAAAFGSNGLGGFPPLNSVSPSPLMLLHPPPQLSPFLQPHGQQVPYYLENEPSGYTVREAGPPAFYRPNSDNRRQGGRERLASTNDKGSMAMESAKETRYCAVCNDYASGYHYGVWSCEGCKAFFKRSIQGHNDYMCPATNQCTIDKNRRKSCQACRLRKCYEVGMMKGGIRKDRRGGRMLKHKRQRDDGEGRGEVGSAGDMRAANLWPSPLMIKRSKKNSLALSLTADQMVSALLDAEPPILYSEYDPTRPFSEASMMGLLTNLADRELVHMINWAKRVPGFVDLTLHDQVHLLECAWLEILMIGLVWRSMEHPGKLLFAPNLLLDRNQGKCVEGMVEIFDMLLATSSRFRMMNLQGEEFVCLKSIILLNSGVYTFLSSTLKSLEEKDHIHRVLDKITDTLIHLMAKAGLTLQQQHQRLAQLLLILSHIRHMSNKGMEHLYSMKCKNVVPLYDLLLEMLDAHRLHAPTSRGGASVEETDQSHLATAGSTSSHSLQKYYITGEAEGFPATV
Sequence of Androgen receptor (Homo sapiens) (P10275 whole entry, looked up): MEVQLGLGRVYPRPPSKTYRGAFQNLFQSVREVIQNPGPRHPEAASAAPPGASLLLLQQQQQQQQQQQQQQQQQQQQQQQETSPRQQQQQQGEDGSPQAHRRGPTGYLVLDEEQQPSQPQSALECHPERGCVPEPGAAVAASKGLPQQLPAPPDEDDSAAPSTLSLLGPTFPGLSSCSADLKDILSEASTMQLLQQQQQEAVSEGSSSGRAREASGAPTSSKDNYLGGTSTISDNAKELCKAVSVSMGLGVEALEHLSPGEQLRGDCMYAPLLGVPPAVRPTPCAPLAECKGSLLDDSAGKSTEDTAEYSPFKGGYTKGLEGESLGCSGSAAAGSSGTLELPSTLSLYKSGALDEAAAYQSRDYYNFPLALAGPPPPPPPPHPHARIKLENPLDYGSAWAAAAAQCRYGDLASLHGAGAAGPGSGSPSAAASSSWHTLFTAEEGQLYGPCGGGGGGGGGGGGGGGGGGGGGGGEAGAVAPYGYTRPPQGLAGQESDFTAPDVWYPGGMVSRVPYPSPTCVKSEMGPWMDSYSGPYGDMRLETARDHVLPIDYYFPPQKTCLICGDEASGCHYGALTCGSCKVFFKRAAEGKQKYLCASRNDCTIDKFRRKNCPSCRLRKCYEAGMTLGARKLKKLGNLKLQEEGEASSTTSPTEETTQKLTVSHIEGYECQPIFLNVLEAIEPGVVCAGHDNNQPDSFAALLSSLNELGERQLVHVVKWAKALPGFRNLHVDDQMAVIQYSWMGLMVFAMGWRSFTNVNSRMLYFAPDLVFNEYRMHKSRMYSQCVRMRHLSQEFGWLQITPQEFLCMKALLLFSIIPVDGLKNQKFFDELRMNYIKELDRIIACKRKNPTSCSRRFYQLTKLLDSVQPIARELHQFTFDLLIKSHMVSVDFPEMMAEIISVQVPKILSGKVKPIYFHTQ
Sequence of Retinoic acid receptor RXR-alpha (Homo sapiens) (P19793 whole entry, looked up): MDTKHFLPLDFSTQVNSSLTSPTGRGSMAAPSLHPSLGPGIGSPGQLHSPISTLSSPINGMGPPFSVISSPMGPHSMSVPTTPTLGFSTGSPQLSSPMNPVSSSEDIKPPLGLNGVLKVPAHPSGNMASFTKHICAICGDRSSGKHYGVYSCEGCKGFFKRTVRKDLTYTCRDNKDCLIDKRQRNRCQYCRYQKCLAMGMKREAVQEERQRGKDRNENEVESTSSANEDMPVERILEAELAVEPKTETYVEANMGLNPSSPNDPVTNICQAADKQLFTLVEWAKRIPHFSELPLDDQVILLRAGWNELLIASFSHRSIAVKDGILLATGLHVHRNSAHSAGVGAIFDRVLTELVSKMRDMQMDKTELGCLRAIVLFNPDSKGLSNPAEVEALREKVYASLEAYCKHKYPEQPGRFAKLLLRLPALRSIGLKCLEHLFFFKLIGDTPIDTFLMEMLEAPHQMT

For `O=[N+]([O-])OC1CO[C@H]2C(O[N+](=O)[O-])COC12` (some centres undefined), in assay [1], the molecule was classed as inactive.

`CC(=O)O[C@H]1C[C@H](O[C@H]2[C@@H](O)CC(O[C@H]3[C@@H](O)C[C@H](O[C@H]4CC[C@@]5(C)[C@H](CC[C@@H]6[C@@H]5CC[C@]5(C)[C@@H](C7=CC(=O)OC7)CC[C@]65O)C4)O[C@@H]3C)O[C@@H]2C)O[C@H](C)[C@H]1O[C@@H]1O[C@H](CO)[C@@H](O)[C@H](O)[C@H]1O` (some centres undefined): the result in assay [1] was inactive.

Take `CC(C)=CC1C(C(=O)OCc2coc(Cc3ccccc3)c2)C1(C)C` (centres undefined): the Potency result in assay [2] was “inactive”. Also, the Potency in [3] was 61.1 µM (active).

With `O=C(NC(=O)c1c(F)cccc1F)Nc1ccc(Cl)cc1`, in [4], the Potency entry is “inactive”. The max response in assay [5] is -17.2%. Further, the Potency in assay [6] is 15.8 µM (active).

`CC(C)N(C(=O)CCl)c1ccccc1`: the figures for the Potency in assay [4], in assay [7] and in assay [3] were 15.8 µM [inhibitor] (active), 39.8 µM (active) and 17.2 µM (active), respectively.

Turning to `CN1[C@H]2CC(OC(=O)[C@H](CO)c3ccccc3)C[C@H]1[C@H]1O[C@H]12` (some centres undefined), the Potency result in assay [8] and in assay [9] was “inactive” in each case.

As to `CSc1nc(NC(C)C)nc(NC(C)C)n1`, in assay [10], the activation was -3.76% (inactive).

On to `CCCCN(CC)c1c([N+](=O)[O-])cc(C(F)(F)F)cc1[N+](=O)[O-]`, for which the Potency result in assay [2] was “inactive”. In addition, the activation in assay [10] is -2.46% (inactive).

`COc1cc2c(cc1OC)[C@]13CCN4CC5=CCO[C@@H]6CC(=O)N2[C@@H]1[C@H]6[C@@H]5C[C@H]43`: the Potency result in assay [11] and in assay [12] was “inactive” in each case.

For the molecule `CCN1C[C@@]2(COC)[C@H](O)C[C@H](OC)[C@@]34[C@@H]5C[C@@]6(O)[C@H](OC(=O)c7ccccc7)[C@H]5[C@@](OC(C)=O)([C@H]([C@@H](OC)[C@H]23)[C@H]14)[C@H](O)[C@@H]6OC`, the Potency result in assay [11] and in [12] was “inactive” throughout.
